Screens (PubChem)
Pin1 inhibitor: qHTS Assay to Find Inhibitors of Pin1 | Potency, µM (highest dose often 115 µM), hits mostly inhibitors | Pin1 FP peptide displacement, HiFluor488, 10 min | 390,000 compounds, 0.009% hits | AID 504891, 2011 | Peptidyl-prolyl cis-trans isomerase NIMA-interacting 1 (Homo sapiens), Q13526; active = well fitted inhibition curve with a large enough effect in the polarisation, with a control signal flat, not every such curve was filed as active; inconclusive = small, poorly fitted or top-dose-only effect, or effect the other way, or a change in a side signal; inactive = no such curve, though single readings can be large or run the other way; the % refers to the polarisation
Target sequence (Q13526 whole entry, looked up): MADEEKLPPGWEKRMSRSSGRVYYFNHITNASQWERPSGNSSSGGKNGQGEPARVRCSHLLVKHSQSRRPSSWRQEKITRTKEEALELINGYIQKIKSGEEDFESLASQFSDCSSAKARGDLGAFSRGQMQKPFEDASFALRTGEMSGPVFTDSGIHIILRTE
A549 viability: Nrf2 qHTS screen for inhibitors: counterscreen for cytotoxicity; A549 ARE-Fluc cells, CellTiter-Fluor viability, 18-24 h; Potency, µM (titrated, usually from 46 µM), most hits filed as inhibitors; 390,000 compounds, 0.16% hits
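Cytotoxicity counterscreen: CellTiter-Fluor fluorescence was measured in A549 ARE_Fluc cells after 18-24 h of compound exposure in a concentration series. The subsequent BugLite luminescent read reports ARE-luciferase activity.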
Nrf2 block: Nrf2 qHTS screen for inhibitors; A549 ARE-Fluc reporter, luciferase luminescence, 18-24 h; Potency, µM (titrated, usually from 46 µM), hits mostly inhibitors; 360,000 compounds, 2.1% hits; note: nearly all actives have a fitted effect of over 60% in size
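A549 ARE_Fluc cells, 5000/well, 5% FBS OPTI-MEM; compounds in dose-response, 18-24 h at 37 °C/5% CO2; CellTiter-Fluor viability read (Ex 405/Em 525), then BugLite luciferase luminescence = Nrf2 activity.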
Nrf2 activator: qHTS of Nrf2 Activators. AREc32 ARE-luciferase reporter (MCF7-derived line), luminescence, 24 h. Potency, µM (highest dose often 46.1 µM), most hits filed as activators. 410,000 compounds, 0.31% hits; note: nearly all actives have a fitted effect of over 65% in size
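Each well held 1000 AREc32 cells, which were incubated with compound for 24 hr at 37 deg C after overnight attachment, and ARE reporter activity was quantified by firefly luciferase luminescence.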
Large screens that a line does not name were inactive. An excerpt weighted towards active compounds, which were near 2.2% of everything screened. Unless noted, calls come from the whole dose curve; as a rule, active = well fitted curve in the direction sought with a large enough effect; inconclusive = small, poorly fitted or top-dose-only effect, or another doubt; inactive = no such curve, though single readings can be large; an effect the other way counts as inactive or inconclusive.

CC1(c2nnc(-c3ccccc3)o2)CC(c2c(Cl)cccc2Cl)=NO1 (stereo not given)	Pin1 inhibitor inconclusive, Nrf2 block 23.1µM
O=C(O)c1ccc2c(c1)C(=O)N([C@]1(C(=O)O)C[C@H]1c1ccccc1)C2=O	none (no result: Nrf2 activator)
N#C/C(=C(/O)COc1ccc(Cl)cc1)c1nc2ccccc2s1	A549 viability 16.4µM, Nrf2 block 23.1µM
O=C(NCc1cccnc1)c1nn(-c2ccc(F)cc2)nc1CO	none
COc1ccc2[nH]c(C(=O)N3CCc4ccccc4C3)c(C)c2c1	Nrf2 block 18µM
CCOc1ccc(NC(=O)Cc2coc3ccc(C)cc23)cc1	none
CCOc1ccc2oc(=O)cc(CN3CCN(c4cc(C)ccc4C)CC3)c2c1	none
O=C1c2cccc3c([N+](=O)[O-])ccc(c23)C(=O)N1O	Pin1 inhibitor inconclusive, Nrf2 block inconclusive, Nrf2 activator 12.6µM
Cc1nc2ccc(NS(=O)(=O)c3ccc(F)cc3F)cc2s1	Pin1 inhibitor inconclusive, Nrf2 block 13µM
CC1(c2nnc(Cc3ccccc3)o2)CC(c2ccccc2)=NO1 (stereo not given)	none
Cc1cc(/C=C2\Sc3ccccc3N2C)cc(C)[n+]1CC1CCCO1 (stereo not given)	Pin1 inhibitor inconclusive, A549 viability 4.11µM, Nrf2 block 1.16µM
O=C(CSc1nc2ccccc2n1S(=O)(=O)c1cccc([N+](=O)[O-])c1)NCCc1ccccc1	A549 viability inconclusive, Nrf2 block 18µM
Cn1c(CSCc2ccc(F)cc2)nnc1SCC(=O)N1CCN(c2ccccc2)CC1	Nrf2 block 13µM
O=C(NC(=S)Nc1cccc2ncccc12)c1ccco1	none
CC(=O)N1c2ccc(S(=O)(=O)NCC3CCC(C(=O)Nc4ccc(C)c(C)c4)CC3)cc2CC1C (stereo not given)	Nrf2 block 21µM
O=C(c1cc(C2CC2)nc2ccc(Br)cc12)N1N=C(C(F)F)CC1(O)C(F)F (stereo not given)	A549 viability inconclusive, Nrf2 block 18.4µM
COc1ccc(N(C)C(=O)c2cc(S(=O)(=O)N3CCc4ccccc43)cn2C)c(OC)c1	A549 viability inconclusive, Nrf2 block 18µM
C/C(=N\Nc1ncnc2sc(C)c(C)c12)c1ccccn1	Pin1 inhibitor inconclusive, A549 viability 23µM, Nrf2 block inconclusive
COc1ccc(N2CC(C(=O)Nc3ccc(S(=O)(=O)N4CCCC4)cc3)CC2=O)cc1 (stereo not given)	none
CN(CC1CCCO1)S(=O)(=O)c1ccc(C(=O)Nc2nc(-c3ccccn3)cs2)cc1 (stereo not given)	A549 viability inconclusive, Nrf2 block 5.2µM
CCN(Cc1ccccc1)C(=O)Cn1c(=O)cc(C)c2c(C)nn(-c3cccc(F)c3)c21	Nrf2 block 20.6µM
CCOc1ccc(Nc2oc(-c3ccc(Cl)cc3)nc2C#N)cc1	Pin1 inhibitor inconclusive, A549 viability 21µM
Cc1ccc(N/C(N)=N/c2nc3c(c(=O)[nH]2)CCCC3)c(C)c1	none
Cn1ncc2ccc(-c3ccc4ncnc(NCc5cccs5)c4c3)cc21	Pin1 inhibitor inconclusive (no result: Nrf2 activator)
Cc1ccc(S(=O)(=O)/N=C2\C=C(Nc3cccc(C(=O)O)c3)C(=O)c3ccccc32)cc1	none
Cc1ccccc1OCC(=O)Nc1ccc(C)c(S(=O)(=O)N2CCCCCC2)c1	Nrf2 block 23.1µM
c1ccc(-c2ccc(-c3nc(-c4ccccn4)no3)cc2)cc1	Nrf2 block inconclusive
Cn1nc(C(F)(F)F)c(C(=O)Nc2ccc(F)cc2F)c1Sc1cccc(Cl)c1	A549 viability inconclusive, Nrf2 block 18µM
COc1cccc(C2c3c(ncn(-c4ccccc4Cl)c3=N)Oc3ccc4ccccc4c32)c1 (stereo not given)	none (no result: Nrf2 activator)
Cc1cc(C)c2c(c1)C1C=CCC1C(C(=O)O)N2 (stereo not given)	Pin1 inhibitor inconclusive (no result: Nrf2 activator)
COc1ccc(C(=O)N(Cc2ccccc2)Cc2ccccc2)c(O)c1	Nrf2 block inconclusive (no result: Nrf2 activator)
COc1ccc(OC)c(CCNC(=O)c2cnn(-c3ccccc3)c2C2CCN(C(=O)OC(C)(C)C)CC2)c1	Nrf2 block inconclusive
COc1ccc(N2CCN(c3ncnc4onc(-c5ccc(F)cc5)c34)CC2)cc1	none
CCc1ccc(-c2csc3ncn(CC)c(=O)c23)cc1	none
CN1C=C/C(=C\c2cc[n+](C)c3ccccc23)c2ccccc21	A549 viability inconclusive, Nrf2 block 5.8µM
COc1ccc(OC)c(CCNC(=O)c2cc3c(-c4ccccc4F)nn(C)c3s2)c1	Nrf2 block 21µM
FC(F)(F)c1cccc(Cc2noc(CN3CCC(c4ccncc4)CC3)n2)c1	Nrf2 block 18.4µM
